From PubChem
Most compounds without a hit are left out; they make up all but 5.9% or so of the library.
HSP90 refold inh – blocks HSP90-mediated luciferase refolding in reticulocyte lysate; Rabbit reticulocyte lysate, luciferase refolding luminescence, 3 h; inhibition, % at 5.6 µM; 290,000 tested, 0.91% active;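 active means inhibition above the screen-wide mean plus 3 SD, computed separately per campaign, cut at about 16% in these data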;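 further: 0% = DMSO wells and 100% = 60 µM geldanamycin wells; inhibitors lower the luminescence because luciferase stays unfolded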
DAX1 inh – inhibitors of human orphan nuclear receptor DAX1 (NR0B1); P51843; HEK293 Gal4-DAX1 luciferase reporter, luminescence; inhibition, % at 6.75 µM; 340,000 tested, 0.99% active;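 active means inhibition above the mean over all tested compounds plus 3 SD, cut at about 4.2% in these data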;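 further: 0% = DAX1-transfected cells with DMSO and 100% = empty-vector control cells with DMSO; inhibition shows as a rise in luminescence from relieved DAX1 repression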
HSF-1 act – increases HSF-1 driven luciferase reporter signal; NIH3T3-HGL HSF-1 luciferase reporter, MG132, 8 h; 100% = twice DMSO control signal; activation, % at 9 µM; 300,000 tested, 1.7% active;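 active means mean replicate activation of at least 50% with a set share of replicates each reaching 50%; inconclusive means only one of those two conditions met; inactive means mean below 50% and too few replicates reaching it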;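 further: 0% = median of the neutral control wells and 100% = twice that signal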
AHR act – activates the human aryl hydrocarbon receptor | AHR-responsive luciferase reporter cells, luminescence | activation, % at 5 µM | 320,000 tested, 2.5% active; in the data active means activation above about 47%;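 further: 0% = vehicle wells and 100% = reference agonist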
GAA850 FXN act – activators of GAA850 frataxin (FXN) promoter. HEK293 lucGAA850 FXN promoter luciferase reporter, 24 h; percent of 10 µM SAHA response. 360,000 tested, 0.56% active. activation, % at 6 µM;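 active means activation above the average of all compounds screened plus 3 SD, cutoff fixed separately per campaign, cut at about 7.5% in these data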;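 further: 0% = DMSO wells and 100% = 10 µM SAHA wells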
HSF1 inh – HSF1 inhibition; AID 2098; 300,000 tested, 0.77% active; NIH3T3-HGL HSE-luciferase, MG132-induced, luminescence 8 h; active compounds read low; activity change, negative = inhibition, % at 7.5 µM (by protocol);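 active means more than half of replicate wells show activity change below -50%, luminescence cut by over half; inconclusive means some wells, but at most half, below -50%; inactive means no replicate well below -50%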;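 further: luciferase reports HSF-1 transcriptional activity via heat shock element; 0% = median of DMSO wells and -100% = zero luminescence signal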
AHR act confirm – human AHR activation, confirmation | shares compounds with AHR act | human cells, AHR-responsive luciferase reporter, luminescence | activation, % at 9 µM | 2,300 tested, 87% active | AID 2845; in the data active means activation above about 49%;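 further: HepG2 hepatoma cells carrying a DRE-driven firefly luciferase reporter; 0% = vehicle wells and 100% = reference agonist wells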
PXR act counter – activates human PXR in AHR activator counter-screen; shares compounds with AHR act; cell-based PXR reporter, luciferase luminescence; activation, % at 11.6 µM; 2,300 tested, 88% active; in the data active means activation above about 11%;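 further: human hepatoma DPX-2 cells expressing full-length human PXR; 0% = DMSO and 100% = reference agonist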
Target sequence (O75469 whole entry, looked up): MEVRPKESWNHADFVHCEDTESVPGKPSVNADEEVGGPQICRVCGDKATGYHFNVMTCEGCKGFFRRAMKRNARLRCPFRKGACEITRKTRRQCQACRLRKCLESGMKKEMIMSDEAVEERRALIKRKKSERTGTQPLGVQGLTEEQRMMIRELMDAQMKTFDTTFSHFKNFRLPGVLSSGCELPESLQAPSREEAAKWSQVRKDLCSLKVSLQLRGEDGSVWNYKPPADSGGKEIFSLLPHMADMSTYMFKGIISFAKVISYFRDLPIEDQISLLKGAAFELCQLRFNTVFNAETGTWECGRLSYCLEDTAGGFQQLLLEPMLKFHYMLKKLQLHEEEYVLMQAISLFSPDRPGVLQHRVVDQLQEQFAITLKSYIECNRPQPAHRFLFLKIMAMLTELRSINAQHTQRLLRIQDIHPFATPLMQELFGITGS
* hit, by the source's call.

For COc1cccc(-c2nc(C(N)=O)c3[nH]c(=O)n(-c4cccc(Cl)c4)c3n2)c1OC the results were HSP90 refold inh -4, DAX1 inh -1, HSF-1 act 5, AHR act 89*, GAA850 FXN act 0, HSF1 inh -2, AHR act confirm 93* and PXR act counter 31*.
For COc1ccc(CNc2oc(-c3cccc4ccccc34)nc2P(=O)(OC)OC)cc1 the results were HSP90 refold inh -4, DAX1 inh 0, HSF-1 act 17, AHR act 14, GAA850 FXN act 4 and HSF1 inh 3.
Screening COc1ccc(C(=O)O)cc1S(=O)(=O)NCCc1ccccn1 returned HSP90 refold inh 11, DAX1 inh 1, HSF-1 act 4, AHR act 1, GAA850 FXN act -2 and HSF1 inh -1.
`O=C(Nc1ccccc1F)C(=O)Nc1cccc2ccccc12` gave HSP90 refold inh 1, DAX1 inh 3, HSF-1 act 48, AHR act 2, GAA850 FXN act 4 and HSF1 inh 14.
Screening CN1/C(=C/C(=O)c2cccs2)Sc2ccccc21 returned HSP90 refold inh 8, DAX1 inh 1, HSF-1 act -13, AHR act 86*, GAA850 FXN act 2, HSF1 inh -9, AHR act confirm 115* and PXR act counter 23*.
Screening CNC(=O)c1cc2c(ccc3ccccc32)o1 returned HSP90 refold inh -1, DAX1 inh 0, HSF-1 act 58*, AHR act 108*, GAA850 FXN act 5, HSF1 inh 30, AHR act confirm 102* and PXR act counter 13*.
For COc1cc(OC)cc(C(=O)/C=C2\Sc3ccccc3N2C)c1 the results were HSP90 refold inh 3, DAX1 inh -1, HSF-1 act 13, AHR act -3, GAA850 FXN act 3 and HSF1 inh 20.
`Cc1ccc(/C=N\Nc2nc3ccc(Cl)cc3[nH]2)o1` gave HSP90 refold inh -7, DAX1 inh 1, HSF-1 act inconclusive, AHR act 165*, GAA850 FXN act 2, HSF1 inh 27, AHR act confirm 117* and PXR act counter 22*.
`Cc1ccc2nsnc2c1NC(=S)NC(=O)c1ccco1` gave HSP90 refold inh 3, DAX1 inh 0, HSF-1 act 19, AHR act 97*, GAA850 FXN act 5, HSF1 inh 4, AHR act confirm 111* and PXR act counter 15*.
CCOc1ccc(NC(=O)c2cnc3scc(C)n3c2=O)cc1 was read as HSP90 refold inh 0, DAX1 inh -1, HSF-1 act 10, AHR act 90*, GAA850 FXN act 1, HSF1 inh 3, AHR act confirm 129* and PXR act counter 22*.
CN(C)c1nc(N)nc(-c2nc3ccccc3s2)n1 was read as HSP90 refold inh -2, DAX1 inh 3, HSF-1 act 38, AHR act 80*, GAA850 FXN act 6, HSF1 inh 10 and AHR act confirm 167*.
`CC1CN(c2nc(-c3ccc(Br)cc3)nnc2-c2ccccc2)CC(C)N1` (stereo not given) gave HSP90 refold inh -1, DAX1 inh -1, HSF-1 act 3, AHR act 87*, GAA850 FXN act 0, HSF1 inh -10, AHR act confirm 47* and PXR act counter 21*.
CCOc1ccc2noc3c2c1C(=O)c1ccccc1-3 was read as HSP90 refold inh 8, DAX1 inh 0, HSF-1 act 32, AHR act 10, GAA850 FXN act -2 and HSF1 inh 6.
`CC(=NC1CC1)c1c(-c2ccccc2)[nH]n(-c2nc3ccccc3s2)c1=O` gave HSP90 refold inh 5, DAX1 inh 0, HSF-1 act 2, AHR act 7, GAA850 FXN act -2 and HSF1 inh 1.
For Cc1ccc(S(=O)(=O)N2CCC(=O)N(CCOC(=O)NCc3ccccc3)CC2)cc1 the results were HSP90 refold inh 2 and AHR act 6.
